GBA activity up = glucocerebrosidase activity enhancement. P04062. L444P Gaucher fibroblasts, 4-MU-glucoside fluorescence, 3 days. activation, % at 10 µM. 30,000 tested, 0.44% active. AID 784; in the data active means activation above about 65%
Of the large screens only hits and unclear results are named; the others gave an inactive call. The entries come from a sample that favours hits as a whole.

Cc1ccc(S(=O)(=O)Nc2ccc(-c3nnc(SCC#N)n3C)cc2)cc1	none
CCC(c1nnc(SCc2nc3ccccc3s2)n1Cc1ccccc1)N(C)C (configuration not stated)	none
Cc1ccccc1OCC(=O)N(Cc1cccs1)C1CCS(=O)(=O)C1 (configuration not stated)	GBA activity up 147
C/C(=N\O)c1ccc2c3ccccc3n(C)c2c1	GBA activity up 77
Cc1nc(SCC(=O)Nc2ccc3c(c2)OCCO3)c2oc3ccccc3c2n1	GBA activity up 149
CCOc1ccccc1-n1c(SCC(N)=O)nnc1-c1ccc(O)cc1	GBA activity up 116
COc1ccc(NS(=O)(=O)c2cccc3cccnc23)cc1	none
O=C(c1ccco1)N1CCN(C(=O)C2CCCO2)CC1 (configuration not stated)	none
CCc1ccc(OCC(=O)Nc2ncc3c(n2)CC(C)(C)CC3=O)cc1	none
CC(CS(=O)(=O)c1cccc2cccnc12)N1CCCCC1 (configuration not stated)	GBA activity up 108
CCOc1ccccc1-n1c(SCC(=O)N2CCOCC2)nnc1-c1ccccn1	none
CCOCCCn1c(=N)c(C(=O)NCc2ccc3c(c2)OCO3)cc2c(=O)n3ccccc3nc21	none
CC(=O)n1c2ccccc2c2c1c1ccccc1n2C	none
O=C1[C@H]2[C@@H](C(=O)N1c1cc(Cl)cc(Cl)c1)[C@]1(C(=O)Nc3ccccc31)N1CCC[C@@H]21	none
Cc1cccc(OC(C)C(=O)N(Cc2cccs2)C2CCS(=O)(=O)C2)c1C (configuration not stated)	none
COc1ccccc1N1CCN(C(c2ccc(Cl)cc2)c2nnnn2C(C)(C)C)CC1 (configuration not stated)	none
O=C(CSc1ncn[nH]1)NCCCc1ccccc1	none
O=C(NCc1cccs1)C1CCC(=O)N1C1CCCCC1 (configuration not stated)	none
COc1ccccc1C(=O)N(Cc1cccs1)C1CCS(=O)(=O)C1 (configuration not stated)	none
Cc1cc(C)nc(-n2nc(C)cc2Nc2ccccc2)n1	none
Cc1cc(C)nc(-n2nc(C)cc2NC(=O)c2cc(=O)c3ccccc3o2)n1	none
Cc1cc(C)nc(-n2nc(C)cc2NC(=O)c2cc3ccccc3oc2=O)n1	GBA activity up 114
CC1CC(C)CN(CCCNC(=O)C2CCCN(c3nnc(N4CCCC4=O)s3)C2)C1 (configuration not stated)	none
Cc1nnc(Sc2nc3c(c(=O)n(C)c(=O)n3C)n2Cc2ccc(Cl)cc2)s1	none
CCOc1ccccc1-n1c(SCC(=O)N(CC)CC)nnc1-c1ccccn1	none
O=C1Nc2ccccc2C(O)(C(=O)NCc2ccco2)N1c1ccc(Cl)cc1 (configuration not stated)	none
Cc1c(C)c2cc(Cl)c(OCc3nn[nH]n3)cc2oc1=O	none
COC(=O)Nc1nc2c(C)cccc2s1	none
Cc1cc(C)nc(SCc2nnc(SCc3ccccc3Cl)o2)n1	none
Cc1cccc(NC(=O)CSc2ncnc3c2oc2ccccc23)c1	none
Cc1cccc(N2CCN(C(=O)CCn3c(=S)[nH]c4cc5c(cc4c3=O)OCO5)CC2C)c1 (configuration not stated)	none
COCCn1c(=N)c(C(=O)NCCc2ccc(OC)cc2)cc2c(=O)n3cccc(C)c3nc21	none
CCc1nc(SCc2ccc(C(=O)OC)o2)c2c(=O)n(C)c(=O)n(C)c2n1	none
CCNc1nc(NC(C)C)nc(N(C#N)CCOc2ccc(Cl)cc2Cl)n1	none
COc1ccc(NC(=O)CN(C)S(=O)(=O)c2cccs2)cc1	none
c1ccc(Cn2c(SCc3nc4ccccc4s3)nnc2-c2ccco2)cc1	GBA activity up 127
CC(=O)c1coc2ccc(OCCN3CCCCC3)cc12	none
Cn1cc(/C(Cc2ccccc2)=N\O)c2ccccc21	none
O=C(NCCCn1ccnc1)c1cc2c(s1)CCCCC2	none
O=C(NC1CCCC1)C1CCN(S(=O)(=O)c2cccc3cccnc23)CC1	none
CCOCCCn1c(=N)c(C(=O)NCCN2CCOCC2)cc2c(=O)n3cccc(C)c3nc21	GBA activity up 75
CCOC(=O)CCn1cc(F)c(=O)n(Cc2ccccc2)c1=O	none
Cc1cccc2sc(NC(=O)CN(C)S(=O)(=O)c3cccs3)nc12	GBA activity up 76
O=C1Nc2ccccc2C(O)(C(=O)NC2CC2)N1c1ccc(Cl)c(Cl)c1 (configuration not stated)	GBA activity up 81
NC12CC3CC(C1)CC(CO)(C3)O2	none
CCN1CCN(C(c2ccc(OC)c(OC)c2)c2nnnn2C(C)(C)C)CC1 (configuration not stated)	GBA activity up 140
CCNc1nnc(-c2ccc(C)cc2)o1	none
Cc1ccc(-n2c(SCc3cn4ccsc4n3)nc3ccccc3c2=O)cc1	none
CCc1nc(SCC(=O)Nc2ccc3c(c2)OCCO3)c2oc3ccccc3c2n1	none
c1ccc(-n2cnnc2SCc2nc3ccccc3s2)cc1	none
COc1ccccc1C(c1nnnn1C(C)(C)C)N1CCN(Cc2ccncc2)CC1 (configuration not stated)	none
CC1CN(c2oc(-c3ccco3)nc2S(=O)(=O)c2ccccc2)CC(C)O1 (configuration not stated)	none

Compound activity from PubChem BioAssay.
